Experimental data published in PubChem BioAssay.
Unmarked numbers belong to inactive results. Active and inactive are the calls of the source. Unless noted, no stated cut-off is given here; in the data, active means inhibition above about 25%; inactive means the rest.

Key:
[1] = target: Nuclear receptor coactivator 1 (Homo sapiens) (UniProt Q15788); assay: SRC1 coactivator transcriptional activity inhibitors, confirmation, cell-based, luminescence, quadruplicate (AID 588820;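 active means mean inhibition above 46.68%, the untreated control wells mean plus 3 SD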;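 further: 0% = DMSO wells and 100% = gossypol 36 µM treated wells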); conditions: HEK293 GAL4-SRC1 luciferase reporter, at 3.6 µM, hits give high values
Nuclear receptor coactivator 1 (Homo sapiens), sequence (Q15788 whole entry, looked up, the tested form may be a part): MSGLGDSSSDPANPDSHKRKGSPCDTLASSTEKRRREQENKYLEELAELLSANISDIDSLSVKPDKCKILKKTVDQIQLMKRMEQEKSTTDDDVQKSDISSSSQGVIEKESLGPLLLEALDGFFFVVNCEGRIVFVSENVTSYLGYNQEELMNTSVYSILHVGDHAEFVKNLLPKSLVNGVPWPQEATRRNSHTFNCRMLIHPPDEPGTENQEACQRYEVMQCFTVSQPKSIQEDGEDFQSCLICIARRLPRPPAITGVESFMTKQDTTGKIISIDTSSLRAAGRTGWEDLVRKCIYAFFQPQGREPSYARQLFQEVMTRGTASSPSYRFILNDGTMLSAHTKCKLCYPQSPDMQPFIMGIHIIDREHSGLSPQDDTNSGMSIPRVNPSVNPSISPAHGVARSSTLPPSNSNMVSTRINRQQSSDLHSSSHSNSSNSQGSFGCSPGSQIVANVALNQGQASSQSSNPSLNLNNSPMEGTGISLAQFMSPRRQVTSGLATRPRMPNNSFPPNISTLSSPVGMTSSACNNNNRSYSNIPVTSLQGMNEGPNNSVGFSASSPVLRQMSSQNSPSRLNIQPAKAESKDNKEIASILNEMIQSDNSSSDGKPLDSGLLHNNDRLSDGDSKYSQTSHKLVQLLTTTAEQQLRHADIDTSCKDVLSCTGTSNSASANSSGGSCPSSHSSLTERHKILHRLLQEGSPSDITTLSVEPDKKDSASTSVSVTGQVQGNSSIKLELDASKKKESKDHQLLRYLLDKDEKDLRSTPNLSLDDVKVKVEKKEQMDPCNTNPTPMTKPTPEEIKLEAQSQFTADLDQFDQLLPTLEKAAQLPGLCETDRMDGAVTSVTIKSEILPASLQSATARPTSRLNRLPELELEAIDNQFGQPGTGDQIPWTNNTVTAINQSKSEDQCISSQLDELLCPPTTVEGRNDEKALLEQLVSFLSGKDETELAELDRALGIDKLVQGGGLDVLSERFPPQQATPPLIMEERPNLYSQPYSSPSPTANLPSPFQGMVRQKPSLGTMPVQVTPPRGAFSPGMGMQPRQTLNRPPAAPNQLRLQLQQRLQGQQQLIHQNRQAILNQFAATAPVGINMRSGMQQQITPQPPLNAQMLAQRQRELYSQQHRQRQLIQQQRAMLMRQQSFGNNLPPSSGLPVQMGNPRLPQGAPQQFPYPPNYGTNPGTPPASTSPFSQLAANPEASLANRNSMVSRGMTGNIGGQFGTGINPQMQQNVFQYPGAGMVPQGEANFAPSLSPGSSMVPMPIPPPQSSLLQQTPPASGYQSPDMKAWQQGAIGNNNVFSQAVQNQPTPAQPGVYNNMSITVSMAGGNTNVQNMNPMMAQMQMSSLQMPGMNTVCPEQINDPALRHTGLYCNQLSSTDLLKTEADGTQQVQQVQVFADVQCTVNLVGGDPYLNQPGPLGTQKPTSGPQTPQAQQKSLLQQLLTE

[2] = VP16 transactivation inhibitors, counter-screen for SRC1 inhibitor project, cell-based, luminescence, high throughput (AID 588824); conditions: cell-based VP16 transactivation luciferase luminescence; at 3.6 µM; hits give high values

Row | Structure (SMILES) | inhibition [1] [%] | inhibition [2]
1 | CCOC(=O)C1CCN(S(=O)(=O)c2ccc3c(c2)CC(C)N3C(=O)C2CC2)CC1 (stereo not drawn) | -22.1 | 3.71%
2 | O=C(N/N=C/c1cc(Cl)ccc1O)c1ccccc1Br | 12.6 | 7.53%
3 | CC(CNC(=O)c1cc(COc2ccc3ncccc3c2)on1)c1ccccc1 (stereo not drawn) | -0.59 | 3.38%
4 | COc1cc(C)c(/C=C(\C#N)C(=O)Nc2ccc(C)cc2)cc1C(C)C | -24 | 0.73%
5 | CC(=O)N/C(=N/c1nc(C)cc(C)n1)Nc1cccc(C)c1C | -0.27 | -6.32%
6 | Nc1c(C(=O)c2ccccc2)sc2nsc(SCCN3CCCC3)c12 | -0.71 | -2.2%
7 | CN(CC(=O)NNC(=O)Cc1ccccc1F)S(=O)(=O)c1ccc(Cl)cc1 | -12.3 | 4.4%
8 | CC(=O)C1=C(C)NC2=C(C(=O)CC(C)(C)C2)C1C (stereo not drawn) | 28 | 15.6%
9 | CCNC(=O)C1(C)CCN(C(=O)c2ccc(F)cc2Cl)C1 (stereo not drawn) | 4.79 | 3.22%
10 | Nc1ccn(C2OC(CO)C(O)C2O)c(=O)n1 (stereo not drawn) | 24.8 | 20.1%
11 | O=C(NNc1ccnc2cc(Cl)ccc12)C1CCCCC1 | -34.1 | 31.1% (active)
12 | Cc1csc(N=Cc2ccc([N+](=O)[O-])o2)n1 | 30.6 | 32.2% (active)
13 | CC(C)n1c(SCC(=O)Nc2nc3c(s2)CCCC3)nc2c1c(=O)n(C)c(=O)n2C | 29.2 | 23.6%
14 | CC(C)(C)c1ccc(CC(=O)N2CCC2(C)C(=O)Nc2ccc(F)cc2F)cc1 (stereo not drawn) | 1.73 | 14.4%
15 | Cc1nc(N=C(N)N)nc2ccccc12 | 2.65 | -11.1%
16 | CC1=C(C(=O)Nc2ccccc2C(=O)NCc2ccccc2)SCCO1 | -7.53 | -4.09%
17 | Cc1cc(C)nc(/N=C(\N)Nc2ccc(CC(=O)OC(C)C)cc2)n1 | -11.9 | 16.6%
18 | O=C(Nc1ccc(S(=O)(=O)N2CCCCC2)cc1)C1CCN(C(=O)c2ccc(F)cc2)CC1 | 7.57 | -1.11%
19 | COc1ccc(O)c(C2(O)C(=O)c3ccccc3C2=O)c1 | -5.99 | 3.91%
20 | COc1ccccc1NC(=O)CN(c1ccccc1)S(=O)(=O)c1ccccc1 | -16.7 | -7.82%
21 | CCOC(=O)c1c(CN(CC)CC)n(C)c2cc(Br)c(O)cc12 | 6.72 | 2.67%
22 | COc1ccc(CC(=O)Nc2ccc3c(c2)CCC3)cc1OC | 10.1 | 2.91%
23 | CC1CCN(C(=O)Cn2c3ccc(F)cc3c3nc4n(c(=O)c32)CCCS4)CC1 | 4.67 | 3.44%
24 | O=C(NNC(=O)c1ccccc1O)c1ccc(Cl)c(S(=O)(=O)N2CCc3ccccc32)c1 | 8.03 | 14.9%
25 | COc1cc(NC(=O)c2cccc3c(-c4cccnc4)coc23)cc(OC)c1OC | -19.1 | 28.3% (active)
26 | C=CCc1cccc(/C=N/NC(=O)C(C)Nc2ccc(C)cc2)c1O (stereo not drawn) | 6.49 | 8.01%
27 | Cn1c(/C=N/NC(=O)c2ccccc2Br)nc2ccccc21 | 4.29 | 15.7%

Row | Structure (SMILES) | inhibition [1] [%] | inhibition [2]
28 | Cc1ccc(C2/C(=C(\O)c3ccc4c(c3)OCCO4)C(=O)C(=O)N2Cc2cccnc2)cc1 (stereo not drawn) | -15.5 | -9.56%
29 | COc1ccc(CCN(C)C(=O)CSc2nnc(C3CC3)n2N)cc1OC | 6.18 | 12.5%
30 | COc1ccc(CNc2nc(C)cc(C)c2C#N)cc1 | -9.61 | -3.68%
31 | CCOc1ccc(NC(=O)c2ccc(CN3CCc4ccccc4C3)cc2)cc1 | -25.7 | 36.5% (active)
32 | CCOC(=O)N1CCC(N(CCN(C)C)C(=S)Nc2ccccc2OCC)CC1 | -21.5 | 4.03%
33 | COc1cc(C=C2CCCC(=Cc3ccc(OCC4CO4)c(OC)c3)C2=O)ccc1OCC1CO1 (stereo not drawn) | -119 | 9.37%
34 | COc1ccc(-c2csc3ncnc(N4CCN(CCO)CC4)c23)cc1 | 0.84 | 9.88%
35 | CC[C@H](C)[C@H](NC(N)=O)C(=O)NCCc1ccc(OC)c(OC)c1 | -11 | -10.9%
36 | O=C(CCCn1c(=S)[nH]c2ccsc2c1=O)Nc1ccc2c(c1)OCCO2 | -1.89 | -10.8%
37 | O=C(CC1CCC1)Nc1cccc2c([N+](=O)[O-])cccc12 | 9.39 | -5.85%
38 | Cc1cccc(C(=O)OCC(=O)NNC(=O)c2cccs2)c1O | -18.5 | -2.62%
39 | COc1ccc(CCN2C(=O)C3C4C=CC(C3C2=O)C2C(=O)N(CCc3ccc(OC)c(OC)c3)C(=O)C42)cc1OC (stereo not drawn) | -5.96 | 11.5%
40 | COc1ccc(N2CCN(C(=O)c3oc4ccccc4c3NC(=O)CCc3cc(OC)no3)CC2)cc1 | 1.78 | -3.04%
41 | CCCCCOc1ccc(/C=C/c2c([N+](=O)[O-])c(=O)n(C)c(=O)n2C)cc1 | 23.6 | 22.4%
42 | O=C(Nc1ccc(F)cc1F)c1c(C(F)(F)F)ccnc1Oc1cccc(C(F)(F)F)c1 | -2.06 | -3.8%
43 | CS(=O)(=O)Nc1cccc(NC(=O)C2Cc3c(-c4ccco4)ccnc3O2)c1 (stereo not drawn) | 22.6 | 14.9%
44 | O=C(Nc1cc(Cl)ccc1N1CCOCC1)c1ccco1 | 1.28 | -5.91%
45 | c1ccc2c(c1)CCN(c1nc3cc4c(cc3s1)OCCO4)C2 | -22.2 | 2.93%
46 | CC(=O)NCCOc1nc(N(C)C)nc(N(C)C)n1 | -4.35 | 0%
47 | O=C1CC(N2CCN(Cc3ccccc3)CC2)C(=O)N1 (stereo not drawn) | -10.4 | -10.1%
48 | Cc1cccc(NC(=O)CSCC(=O)N2CCN(Cc3ccc4c(c3)OCO4)CC2)c1 | 2.48 | 1.12%
49 | Cc1ccc(OCCN2CCN(C(=O)CCC(=O)Nc3nnc(CC(C)C)s3)CC2)cc1 | 2.56 | 11.8%
50 | O=C(NCC[C@@H]1C[C@@H]2C=C[C@H]1C2)c1cc(COc2ccc(F)cc2F)on1 | -4.95 | 1.83%
51 | Cc1sc2ncnc(N3CCC(C(=O)N(C)CC(=O)Nc4ccccc4Br)CC3)c2c1C | 5.26 | 13.3%
52 | Cc1cnccc1NC(=O)c1cccs1 | -0.39 | 0.67%
53 | Cc1ccc2nc(C)c3c(c2c1)N(c1ccc(F)cc1)CC3 | 16.4 | 30.5% (active)
54 | N#CCCN(C(=O)COC(=O)c1ccc2c(=O)n3c(nc2c1)CCC3)c1ccc(F)cc1 | -14.7 | 2.54%
